HCMV inh: qHTS Assay for inhibitors of the human cytomegalovirus (HCMV) | HFF cells, HCMV-luciferase reporter, 72 h; active compounds read low | activity change, negative = inhibition, % at 57.5 µM | hit rate 4.5% among 410,000 | AID 1259415, 2018; in the data active = activity change below about -60%; inconclusive = no clear call, values can overlap the other calls; inactive = above about -39%
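Inhibition of viral replication was scored as loss of reporter luminescence in HFFs infected with HCMV-luciferase (MOI 1 PFU/cell) for 72 h; compounds tested at 2 doses, normalized to buffer and Salinomycin controls.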
HCV inhibitor: qHTS Assay for Inhibitors of Hepatitis C Virus (HCV); Huh7.5.1 HCVcc-Cre infection, luciferase reporter, 44 h; Potency, µM (highest dose often 41.8 µM), for inactives: top-dose activity change, negative = inhibition, actives largely listed as inhibitors; hit rate 3.4% among 340,000; AID 651820, 2012; active = well fitted inhibition curve with a large enough effect; inconclusive = small, poorly fitted or top-dose-only effect, or another doubt; inactive = no such curve, though single readings can be large or run the other way; note: potency is the fitted concentration of half-maximal effect
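Cells (1,000/well) were plated 4 h before compound, then infected with HCVcc-Cre virus (~0.5 moi). After 44 h further culture, infection was read as luciferase luminescence following a 15 min substrate incubation at room temperature.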
FMDV inh: High Throughput Screening for Foot and Mouth Disease Virus Antivirals; Potency, µM (titrated, usually from 57.9 µM), without a hit: at the highest dose activity change, negative = inhibition, most hits filed as inhibitors; hit rate 1.2% among 410,000; FMDV antiviral cell-based qHTS; calls by dose curve; tested in HEK293T cells; note: read-out not given here; potency is the fitted concentration of half-maximal effect; nearly all actives have a fitted effect of over 45% in size
Marburg entry inh: qHTS for inhibitors of binding or entry into cells for Marburg Virus | Marburg virus pseudotyped entry inhibition, cell reporter | Potency, µM (series often up to 37.8 µM), without a hit: at the top dose activity change, negative = inhibition, hits mostly inhibitors | hit rate 1.8% among 300,000 | AID 540276, 2011; calls by dose curve; tested in HEK293 cells; note: potency is the fitted concentration of half-maximal effect
LASV entry inh: qHTS for Inhibitors of binding or entry into cells for Lassa Virus. Lassa virus pseudotype entry inhibition, cell reporter. Potency, µM (titrated, usually from 37.9 µM), for the others: at the top dose activity change, negative = inhibition, actives largely listed as inhibitors. hit rate 1.2% among 300,000. AID 540256, 2011; calls by dose curve; tested in HEK293 cells; note: potency is the fitted concentration of half-maximal effect; nearly all actives have a fitted effect of over 50% in size
An asterisk follows results filed as active; [ ] = dose if it differs, or a comment. Sampled rows, rich in hits. Any-hit rate of the full collection: about 7.9%. % is set by controls: 0 for no effect and ±100 for the full control effect.

`Cc1ccc(CNC(=O)CSc2nc3c(sc4ccccc43)c(=O)n2CCCOC(C)C)cc1` gave HCMV inh 7, FMDV inh -4% and LASV entry inh -10%[46.1 µM].
For CCOc1ccc(CC(=O)NCc2ccc3c(c2)CCN3C(C)=O)cc1OCC the results were HCMV inh 74, FMDV inh -2% and LASV entry inh -2%[46.1 µM].
For O=C(NNC(=S)NCc1ccccc1)c1ccc2c(c1)OCO2 the results were HCMV inh -65*, HCV inhibitor 16%, FMDV inh -2%, Marburg entry inh 6% and LASV entry inh 15%.
For CC1(C)OC(=O)N(c2ccccc2)C12C=Cc1cc(Br)ccc1O2 (stereo not given) the results were HCMV inh inconclusive, HCV inhibitor inconclusive, FMDV inh inconclusive, Marburg entry inh 18µM* and LASV entry inh -11%.
Screening Cc1ccc(C(=O)O/N=C(\N)c2ccccn2)c(C)c1 returned HCMV inh -69*, HCV inhibitor inconclusive, FMDV inh 0.89µM*, Marburg entry inh 0.63µM* and LASV entry inh 0.79µM*.
Screening COC(=O)c1ccccc1NC(=O)c1onc(C)c1Cl returned HCMV inh -3, HCV inhibitor -7% and FMDV inh -14%.
`O=C(CSc1nc2ccccc2c(=O)n1-c1ccc(F)c(Cl)c1)Nc1ccc2c(c1)CCC2` gave HCMV inh -28 and FMDV inh -8%.
`O=C1CCC[C@H]2[C@@H](Cc3ccccc3)[C@@H](NCc3cccs3)CC[C@]23CCCN13` gave HCMV inh -11.
Screening COc1ccc(-c2noc(-c3ccc(N4CCCC4)c([N+](=O)[O-])c3)n2)cc1 returned HCMV inh inconclusive, FMDV inh 5%, Marburg entry inh 10%[46.1 µM] and LASV entry inh 16%[46.1 µM].
Screening COc1ccc(Cn2cc(CN3CC(N4CCSCC4)CS3(=O)=O)nn2)cc1 (stereo not given) returned HCMV inh -100* and FMDV inh -14%.
For Cc1ccc(-c2nc3nc(C)cc(Nc4ccccc4O)n3n2)cc1 the results were HCMV inh inconclusive, FMDV inh 23% and LASV entry inh inconclusive.
Screening CCOc1ccc(CNCc2c(C(=O)O)n(Cc3ccccc3C)c3cc(OC)ccc23)cc1OC returned HCMV inh -1, FMDV inh -4% and LASV entry inh inconclusive.
COc1cc(OC)cc(C(=O)Nc2ccccc2-c2nnn(CC(=O)Nc3cc(C)on3)n2)c1 was read as HCMV inh -63*, HCV inhibitor -22%, FMDV inh inconclusive and Marburg entry inh -30%[46.1 µM].
Screening COc1ccc(C(=O)n2cc(C(=O)c3cc(C)ccc3O)cn2)cc1 returned HCMV inh -67*, HCV inhibitor 8%, FMDV inh -12%, Marburg entry inh inconclusive and LASV entry inh 26%.
Screening Cc1cn(S(=O)(=O)c2ccc(F)c(Cl)c2)cn1 returned HCMV inh 7, FMDV inh -12%, Marburg entry inh -6%[46.1 µM] and LASV entry inh -18%[46.1 µM].
`CC(NC(=O)c1cccc(S(=O)(=O)N2CCN(Cc3ccccc3)CC2)c1)c1ccc(Cl)cc1` (stereo not given) gave HCMV inh -14, HCV inhibitor inconclusive, FMDV inh -29%, Marburg entry inh inconclusive and LASV entry inh 0.89µM*.
O=S(=O)(Nc1ccc(Cc2ccncc2)cc1)c1ccc(Br)cc1 was read as HCMV inh -63*, HCV inhibitor 10µM*, FMDV inh -13%, Marburg entry inh inconclusive and LASV entry inh inconclusive.
Screening COCC1CCCN(Cc2ccc3c(c2)CN(C(=O)c2cn4ccc(C)cc4n2)CCO3)C1 (stereo not given) returned FMDV inh -4%.
For O=C(Nc1ccn(-c2ccccc2)n1)c1ccc(Cl)cc1 the results were HCMV inh -34, HCV inhibitor 7.1µM*, FMDV inh -18%, Marburg entry inh inconclusive and LASV entry inh -4%.
`N/C(=N\OC(=O)C12CC3CC(CC(C3)C1)C2)c1cccnc1` gave HCMV inh 1, HCV inhibitor inconclusive, Marburg entry inh -4% and LASV entry inh 3%.
Screening C=CCN1c2ccccc2[C@]23CCC(=O)N(Cc4cc(OC)c(OC)c(OC)c4)C2=NC(C(=O)OC)=C(C(=O)OC)[C@H]13 returned Marburg entry inh -7%[14.2 µM].
`COc1cccc(-n2c(SCC(=O)Nc3c(C)cc(C)cc3C)nc3c([nH]c4ccccc43)c2=O)c1` gave HCMV inh -80*, FMDV inh -5% and LASV entry inh inconclusive.
CCN(CCCNC(=O)c1cc2c(=O)[nH]c3ccccc3c2s1)c1ccccc1 was read as HCMV inh -81*, FMDV inh -4%, Marburg entry inh -3%[46.1 µM] and LASV entry inh -3%[46.1 µM].
CCOc1ccccc1CNC(=O)CCc1c(C)nn(-c2ccc(N3CCCC3)nn2)c1C was read as HCMV inh -60*, FMDV inh -6% and LASV entry inh -15%[46.1 µM].
For Cc1cccc(NC(=O)CSc2nc3ccccc3c3nc(CCn4cncc4C)nn23)c1 the results were HCMV inh -39, FMDV inh inconclusive and LASV entry inh -17%[46.1 µM].
Screening COc1ccc(Cl)cc1C(=O)C1CCCN(Cc2cnc(N3CCOCC3)s2)C1 (stereo not given) returned HCMV inh inconclusive, HCV inhibitor inconclusive, FMDV inh inconclusive, Marburg entry inh inconclusive and LASV entry inh -17%.
For O=C(Nc1nc(-c2ccccc2)c(-c2ccccc2)s1)c1ccc(S(=O)(=O)N(CCCl)CCCl)cc1 the results were HCMV inh -28, HCV inhibitor -10%, FMDV inh -9%, Marburg entry inh inconclusive and LASV entry inh 5µM*.
`CCOC(=O)c1c(C)[nH]c(CCC(=O)Nc2cc(Cl)ccc2OC)c1C` gave HCMV inh -13, FMDV inh -25% and LASV entry inh inconclusive.
Screening COc1ccc(CNC(=O)CNC(C)c2ccc(F)cc2)cc1 (stereo not given) returned HCMV inh 13, HCV inhibitor 8% and FMDV inh -17%.

High-throughput results: PubChem, National Center for Advancing Translational Sciences (NCATS)
